Compound activity deposited in PubChem by several laboratories.
m-calpain inh = inhibitors of pig calpain II | inhibition, % at 16 µM | actives 0.37% (n = 220,000) | purified calpain II, fluorogenic peptide substrate, 30 min | AID 1236;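 active means inhibition above about 50%, limit read from the data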
WT yeast gro inh = growth inhibition of WT yeast, mitochondrial fusion screen | mitochondrial fusion phenotypic screen, WT strain | inhibition, % at 10 µM | actives 2.1% (n = 190,000); in the data active means inhibition above about 58%; tested in S. cerevisiae
Cl transport mod = modulators of human KCC2 chloride dependent transport; Q9H2X9; KCC2 cells, thallium flux FluoZin-2 fluorescence; B-score of Tl+ flux slope (higher = more flux/activation; lower = inhibition) at 10 µM; actives 2.2% (n = 190,000);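 active means thallium flux slope and its plate-corrected score both differing from the plate sample mean at a set confidence after two filtering rounds, in either direction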;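 further: slope of fluorescence scaled to starting intensity during 10 to 20 s after thallium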
ROMK primary = modulators of human ROMK potassium channel; P48048; actives 2% (n = 130,000); B-score at 10 µM; Tet-inducible ROMK, thallium flux fluorescence; actives lie on both sides;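 active means signal ratio slope over the read window, or its plate-corrected B-score, at least 3 SD from the plate mean, either direction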;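 further: B-score of the F/F0 ratio slope over 7 to 12 s after thallium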
L major viab = inhibitors of Leishmania major promastigote growth; Leishmania major promastigotes, resazurin fluorescence viability; inhibition, % at 10 µM; actives 9% (n = 200,000); in the data active means inhibition above about 50%;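 further: promastigotes grown with compound for 44 hours at 28 °C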
* hit, by the source's call; i = inactive; nt = no result shown. Sampled rows, rich in hits. Any-hit rate of the full collection: about 12%.

SMILES	m-calpain inh	WT yeast gro inh	Cl transport mod	ROMK primary	L major viab
CC(C)c1ccccc1NC(=O)COC(=O)c1ccc(Cl)c(S(=O)(=O)N2CCCCCC2)c1	26.8	-23.3	-1.25	-0.441	59.8*
CCCCNC(=O)CSc1nc2ccsc2c(=O)n1C1CCN(C(=O)OCC)CC1	-25.4	-26.3	1.01	nt	87.4*
CCc1cc(C(=O)Nc2cc(S(=O)(=O)N(C)C)ccc2C)sc1C	1.3	-15.9	-0.153	-0.936	98.8*
Cc1cnc(NC(=O)CCNC(=O)c2ccc([N+](=O)[O-])cc2)s1	0.9	5.6	nt	0.668	-2.1
CC(C)Oc1cccc(C(=O)C2CCCN(Cc3cccn3-c3ccccn3)C2)c1 (stereo not drawn)	-12.1	5.9	-0.0497	-2.2	97.6*
CCOC(=O)c1c(C)oc2c(CC(=O)c3ccccc3)c(Cl)c(O)c(O)c12	26.3	-9.2	0.0997	0	-6.4
Cc1ccc(-c2nnc(SCc3ccccc3F)o2)cc1	0.4	59.9*	nt	nt	-9.7
O=C(CSCc1ccc([N+](=O)[O-])cc1)Nc1ccccc1C(=O)O	-8.0	-28.7	-1.34	0.717	-7.7
COC(=O)C1=C(C)N(c2ccccc2)/C(=C/c2cccs2)C1=O	-29.8	1.9	nt	nt	51.5*
CCOc1ccc2c(c1)C(C)=CC(C)(C)N2S(=O)(=O)c1ccc(C)cc1	28.4	72.4*	-2.05	-0.298	95.4*
CN(C)C(/C=C/Nc1cccc(Br)c1)=C(C#N)C#N	12.2	1.6	-2.1	0.00704	-0.7
O=C(CCl)Nc1ccc(-c2ccccc2)cc1	-29.2	-7.6	0.426	-1.98	79.2*
O=S1(=O)CC(O)C(N(CCO)C(=S)Nc2ccccc2)C1 (stereo not drawn)	-15.5	nt	0.31	nt	nt
Cc1ccc(-c2csc3ncnc(Cl)c23)cc1	19.8	5.8	-0.254	-0.59	16.6
O=C(NCCC1=CCCCC1)c1ccc(F)cc1	-4.0	-0.3	0.437	-0.96	3.5
O=C1CC(C(=O)Nc2cccc(F)c2)n2ncnc2N1 (stereo not drawn)	-22.9	-15.0	0.642	-0.906	-1.2
CC(=O)Nc1ccc(S(=O)(=O)NCC(=O)OCC(=O)NC(=O)C2CCCCC2)cc1	1.5	2.2	0.205	0.32	-6.5
Cc1cc(C)nc(SCCC(=O)N(C)C)n1	-26.6	21.9	0.286	1.21	-0.6
CCOC(=O)C1CCN(CCC(=O)Nc2ccc(C)cc2)CC1	-16.8	-10.6	1.12	-0.282	56.5*
COC(=O)c1ccc(NC(=O)CN(c2ccc3c(c2)OCO3)S(C)(=O)=O)cc1	9.8	-24.7	0.169	0.351	64.3*
O=C(/C=C/c1cccc2ccccc12)c1ccncc1	7.4	7.1	-0.592	nt	100.4*
CCCCCSc1nnc(N)s1	-16.3	nt	-0.413	-0.0276	nt
COc1ccccc1C(=O)NC(=S)/C=C1/N(C)c2ccccc2C1(C)C	-3.3	77.5*	-0.64	-0.0285	77.7*
CCN(Cc1ccccc1)C(=O)COC(=O)CNC(=O)c1ccc(C)s1	-15.8	-0.5	-0.659	-0.0344	1.2
CC(Oc1ccc(Cl)cc1Cl)C(=O)NCCN1CCOCC1 (stereo not drawn)	-22.7	24.5	-0.021	nt	79.1*
SMILES	m-calpain inh	WT yeast gro inh	Cl transport mod	ROMK primary	L major viab
Cc1oc2cc(O)ccc2c(=O)c1-c1cnn(-c2ccccc2)c1	i	-9.4	-0.316	0.165	14.2
COc1cc(C(=O)NC(=S)Nc2ccccc2[N+](=O)[O-])cc(OC)c1OC	-31.0	3.6	1.85	nt	6.9
Cc1ccc(N2CCN(CC(O)COc3ccc([N+](=O)[O-])cc3)CC2)cc1 (stereo not drawn)	27.2	15.0	-0.237	-0.578	96.9*
Cc1cc2nc(-c3ccc4c(c3)CCC4)ccn2n1	-27.5	25.0	-0.0959	-2	12.8
O=C(O)CSCC(=O)NCc1ccc(Cl)cc1Cl	5.5	-1.7	0.256	-0.866	-4.2
O=C(c1cccc2ccccc12)N1CCN(c2ccc([N+](=O)[O-])c(NCc3ccco3)c2)CC1	-47.1	3.9	-0.363	-0.61	55.1*
O=C(Nc1cccc(Cl)c1)NC1CC2CCC(C1)N2Cc1cccs1 (stereo not drawn)	4.7	-16.6	-0.424	-0.108	9.5
Cc1nc(C)c(C(=O)C2=C(O)C(=O)N(CCCn3ccnc3)C2c2ccc(Cl)cc2)s1 (stereo not drawn)	-4.5	-8.2	nt	1.5	2.9
CCCCCCOC1(c2ccccc2)OC(=O)c2ccccc21 (stereo not drawn)	14.7	63.4*	1.69	-1.34	-3.6
Cc1cc(C)nc(NC(=O)/C=C/c2ccc3c(c2)OCO3)c1	-30.9	21.3	-0.808	0.786	23.3
CC1CN(CC(O)COc2ccc(C(C)C)cc2)CC(C)O1 (stereo not drawn)	0.6	19.1	-0.0328	nt	92.4*
c1ccc(-c2ccccc2OCCCN2CCCC2)cc1	8.3	5.5	1.31	0.22	47.7
CCOC(=O)c1c(NC(=O)CSc2nnc(-c3cccnc3)n2Cc2ccco2)sc(C)c1C	-149.4	0.2	-1.46	-1.83	52.8*
c1ccc(-c2csc3nnc(SCc4ccc5c(c4)OCCO5)n23)cc1	0.7	22.0	-2.37	-0.888	56.3*
Cc1ccc(NC(=O)CNc2ccccc2CN(C)C2CCCCC2)cc1	44.1	7.3	0.138	-0.235	60.4*
O=C(NCCc1c[nH]c2ccc(Cl)cc12)c1cccnc1	9.2	-0.2	nt	nt	10.5
CCCOC(=O)Nc1nc2ccccc2o1	-6.1	2.7	nt	-0.807	0.6
OCCC1CN(Cc2cccc3nccnc23)CCN1Cc1ccc(F)c(F)c1 (stereo not drawn)	10.8	-0.1	0.877	0.593	36.3
O=C(c1ccco1)N1CCN(CCCCOc2ccc(F)cc2)CC1	9.8	-8.7	-0.66	0.00306	90.9*
Cn1c(SCC(=O)O)nnc1-c1cccc(NC(=O)c2cccc3ccccc23)c1	-11.8	nt	-0.833	nt	nt
Nc1c2c(nc3ccc(Br)cc13)N(C1CCCCC1)CC2	-77.6	42.7	0.0819	-1.29	100.6*
Nc1cc(-c2ccccc2)nn1Cc1ccc(Cl)cc1	-8.0	-8.0	-0.00231	-0.325	28.6
CCNC(=O)CON=C1c2ccccc2-c2ccccc21	-7.5	0.5	nt	0.994	0.0
CCCn1nnnc1NCc1c(F)cccc1Cl	-18.5	-19.3	-1.15	0.304	-6.9
N/C(Cc1ccc([N+](=O)[O-])cc1)=N\OC(=O)c1ccccc1Br	-4.1	-36.6	-0.27	-0.0322	94.2*
Cc1nccc2[nH]c(=O)c(C(=O)NC3CCCCC3C)cc12 (stereo not drawn)	-46.2	2.3	-0.619	nt	99.0*
CCC(C)C(NC(=O)C1CCC(C)CC1)C(=O)NC(CCSC)C(=O)OC (stereo not drawn)	-0.4	-28.0	nt	0.266	68.3*
COc1ccc(/C=C2\CN(Cc3ccccc3)C/C(=C\c3ccc(OC)cc3)C2=O)cc1	-16.4	-6.5	0.465	nt	100.0*
C/C(=N/NC(=O)c1ccncc1)C1=C(O)CC(C)(C)CC1=O	19.8	-1.5	0.00812	0.058	-2.2
Cc1cccc(-c2nnc(SCC(=O)Nc3nc4c(s3)CCCC4)n2C)c1	-2.5	2.1	-1.98	0	5.6
